Rows were chosen to be rich in hits. Some 8.5% of all compounds tested hit in one or more screens of this group.
Coupling enz: counter-screen for Giardia aldolase inhibitors: coupling enzyme system; coupling enzyme system counterscreen, AmpLite Red fluorescence; activity change, negative = inhibition, % at 58.2 µM, hits read low; actives 0.67% (n = 290,000); AID 2472; in the data active = activity change below about -30%
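Counterscreen of the coupled detection system alone, without aldolase: glyceraldehyde-3-phosphate coupling enzymes plus AmpLite Red readout. Compounds at 57.5 uM final, 10 min RT preincubation, 20 min RT reaction, fluorescence 525/598 nm.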
ALDH1A1 inh: blocks purified human ALDH1A1 activity; P00352; Purified ALDH1A1, NADH fluorescence, propionaldehyde substrate; Potency, µM (highest dose often 75.3 µM), hits mostly inhibitors; actives 7.3% (n = 220,000); AID 1030
Sfp inh: inhibitors of Bacillus subtilis Sfp phosphopantetheinyl transferase. Q9F4F7. Biochemical Sfp PPTase activity, qHTS. Potency, µM, actives largely listed as inhibitors. actives 3.5% (n = 310,000). AID 1490; active = well fitted curve in the direction sought with a large enough effect; inconclusive = small, poorly fitted or top-dose-only effect, or another doubt; inactive = no such curve, though single readings can be large; an effect the other way counts as inactive or inconclusive;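 note: the enzyme is Sfp with the accession as filed and its product quenches rhodamine fluorescence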
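Sfp 15 nM + cpd, 15 min RT; start w/ rhodamine-CoA 5 uM, BHQ-2-YbbR 12.5 uM (final); 50 mM Hepes pH 7.6, 10 mM MgCl2, 0.01% NP-40, 0.01% BSA; read 525/598 nm at 0 and 30 min.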
KDM4E inh: inhibitors of human JMJD2E histone demethylase. Potency, µM (highest dose often 57.1 µM), hits mostly inhibitors. AID 2147. B2RXH2. JMJD2E catalytic domain, FDH-coupled NADH fluorescence (FDH is formaldehyde dehydrogenase). actives 1.6% (n = 230,000); note: nearly all actives have a fitted effect of over 50% in size
Target sequence (B2RXH2 1-337 limits assumed): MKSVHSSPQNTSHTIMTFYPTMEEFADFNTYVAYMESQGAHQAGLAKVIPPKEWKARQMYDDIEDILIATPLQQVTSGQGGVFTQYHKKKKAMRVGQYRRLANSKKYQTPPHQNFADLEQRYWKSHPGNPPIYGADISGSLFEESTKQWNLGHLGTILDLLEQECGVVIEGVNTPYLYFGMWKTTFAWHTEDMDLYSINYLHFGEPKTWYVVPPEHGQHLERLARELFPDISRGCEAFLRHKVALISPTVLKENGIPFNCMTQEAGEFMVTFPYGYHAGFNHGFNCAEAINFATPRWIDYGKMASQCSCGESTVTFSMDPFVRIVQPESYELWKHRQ
GoLoco inh red: RGS12 GoLoco-Gai1 interaction inhibition; P63096; actives 0.44% (n = 230,000); Potency, µM (highest dose often 61.6 µM), hits mostly inhibitors; Gai1:RGS12 GoLoco peptide FP, rhodamine, 10 min; active = well fitted inhibition curve with a large enough effect, not every such curve was filed as active; inactive = no such curve, though single readings can be large or run the other way; note: nearly all actives have a fitted effect of over 30% in size
NPSR antagonist: neuropeptide S receptor (human) antagonism, cAMP | Q6W5P4 | CHO-NPSR cells, cAMP TR-FRET, antagonist mode | Potency, µM (doses to about 38.3 µM), actives largely listed as inhibitors | actives 1% (n = 220,000) | AID 1461; active = well fitted curve in the direction sought with a large enough effect; inconclusive = small, poorly fitted or top-dose-only effect, or another doubt; inactive = no such curve, though single readings can be large; an effect the other way counts as inactive or inconclusive; note: nearly all actives have a fitted effect of over 50% in size
Of the large screens only hits and unclear results are named; the others gave an inactive call. Unless noted, calls come from the whole dose curve; as a rule, active = well fitted inhibition curve with a large enough effect (not every such curve was filed as active); inconclusive = small, poorly fitted or top-dose-only effect, or another doubt; inactive = no such curve, though single readings can be large or run the other way.

COc1ccc(N2CC(C(=O)N3CCN(Cc4ccc5c(c4)OCO5)CC3)CC2=O)cc1 (configuration not stated)	none (no result: ALDH1A1 inh, KDM4E inh, GoLoco inh red, NPSR antagonist)
c1nc(N2CCOCC2)c2cc(-c3ccoc3)ccc2n1	ALDH1A1 inh 22µM (no result: KDM4E inh, NPSR antagonist)
Oc1c(C=C2N=c3ccccc3=N2)sc(=S)n1-c1ccccc1	ALDH1A1 inh inconclusive, Sfp inh 79µM
CCCCCCCCCCOC(=O)Cn1c(COc2ccc(OC)cc2)[n+](C)c2ccccc21	Sfp inh 35.5µM (no result: ALDH1A1 inh, KDM4E inh, GoLoco inh red, NPSR antagonist)
CC(=O)Nc1c(I)c(C(=O)O)c(I)c(N(C)C(C)=O)c1I	none (no result: Coupling enz, ALDH1A1 inh, KDM4E inh, GoLoco inh red, NPSR antagonist)
COc1ccc(Oc2ncc3nc(C)c(=O)n(CCc4ccccc4)c3n2)cc1	ALDH1A1 inh 0.22µM (no result: KDM4E inh, NPSR antagonist)
CCOC(=O)C(=O)/C(C#N)=C/Nc1ccc(F)cc1	ALDH1A1 inh 28µM
COCCOC(=O)C1=C(C)NC(=O)NC1c1cccs1 (configuration not stated)	none
COCCCNC(=S)NNC(=S)Nc1ccccc1	ALDH1A1 inh 18µM, Sfp inh 45µM
COC(=O)NC(c1ccccc1)c1c[nH]c2ccccc12 (configuration not stated)	none (no result: NPSR antagonist)
COC(=O)C1C(=O)C2=C(CC1C)NC(C)=C(C(=O)OC(C)C)C2c1ccc(C)o1 (configuration not stated)	none
[O-]/C(=C(\C(=S)Nc1cccc2ccccc12)[n+]1ccccc1)c1cccs1	ALDH1A1 inh inconclusive, Sfp inh inconclusive, KDM4E inh inconclusive
O=C(CNC(=O)C1COc2ccccc2O1)N/N=C/c1ccc(O)cc1O (configuration not stated)	ALDH1A1 inh inconclusive, KDM4E inh 28.2µM
CCS(=O)(=O)c1ccc(OC)c(N=Nc2ccc(O)c3ncccc23)c1	KDM4E inh 18µM
N#Cc1c(/N=C/N2CCOCC2)sc2c1CCCCC2	ALDH1A1 inh 14.1µM
CCC(=O)Nc1ccc(C(=O)NNC(=O)c2cccc(C)c2)cc1	none (no result: ALDH1A1 inh, KDM4E inh, GoLoco inh red, NPSR antagonist)
CC(C)(C)c1ncc(S(=O)(=O)c2ccc(C(F)(F)F)cn2)c(N)n1	none
CCCn1c2c(c(O)c(C(=O)NCCCN(CC)CC)c1=O)CCCC2	ALDH1A1 inh 28µM, KDM4E inh inconclusive
Cc1ccc(/C=C2\S/C(=N/S(=O)(=O)c3cccs3)NC2=O)cc1	Sfp inh inconclusive, NPSR antagonist inconclusive (no result: ALDH1A1 inh)
COc1ccccc1-c1nc(C(N)=O)c2[nH]c(=O)n(-c3cccc(C)c3)c2n1	ALDH1A1 inh inconclusive, KDM4E inh inconclusive, NPSR antagonist inconclusive
Cc1ccccc1-c1ccc2ncnc(N3CCN(C)CC3)c2c1	ALDH1A1 inh inconclusive (no result: KDM4E inh, NPSR antagonist)
COc1ccc(-c2csc(Nc3cccnc3)n2)cc1	ALDH1A1 inh 28µM, Sfp inh 79µM, NPSR antagonist inconclusive
COc1ccc2cc(S(=O)(=O)N3CCCCC3)ccc2c1S(=O)(=O)N1CCCCC1	ALDH1A1 inh 0.178µM
O=C(O)c1ccccc1Cc1ccccc1	none (no result: ALDH1A1 inh, KDM4E inh, GoLoco inh red, NPSR antagonist)
Cc1ccc(NS(=O)(=O)c2ccc(Br)s2)cc1S(=O)(=O)N1CCOCC1	ALDH1A1 inh 11.2µM
CCc1cc(-c2n[nH]c(C)c2-c2ccccc2Cl)c(O)cc1OC	Coupling enz -35 (no result: ALDH1A1 inh, KDM4E inh, GoLoco inh red, NPSR antagonist)
COc1ccc2c(c1)Cc1sc(NC(C)=O)nc1-2	Coupling enz -31, ALDH1A1 inh inconclusive, Sfp inh 20µM
O=C(NCc1ccccc1)c1ccc2c(=O)n(CCCN3CCCC3=O)c(=S)[nH]c2c1	ALDH1A1 inh 4.5µM
O=C(N/N=C/c1ccc2c(c1)OCO2)c1cc(-c2ccccc2)nc2ccccc12	ALDH1A1 inh inconclusive, KDM4E inh inconclusive
CC(C(=O)NCCC1=CCCCC1)c1ccc([N+](=O)[O-])cc1 (configuration not stated)	ALDH1A1 inh inconclusive
Cc1cccc2sc(N(CCCN(C)C)C(=O)c3ccc(C(=O)c4ccccc4)cc3)nc12	Sfp inh 79µM (no result: Coupling enz, ALDH1A1 inh, KDM4E inh, GoLoco inh red, NPSR antagonist)
COc1ccc(CNC(=O)C2CCN(c3nc(-c4ccccc4)nc4c3CCC4)CC2)cc1	Sfp inh 50µM (no result: Coupling enz, ALDH1A1 inh, KDM4E inh, GoLoco inh red, NPSR antagonist)
CCOC(=O)CSc1nc2ccccc2c(=O)n1CC(C)C	ALDH1A1 inh inconclusive
CSc1nc2nc3c(cc2c(=O)n1-c1ccccc1C)COC(C)(C)C3	none (no result: ALDH1A1 inh)
O=C1OC(Nc2ccc(F)c([N+](=O)[O-])c2)c2ccccc21 (configuration not stated)	none (no result: ALDH1A1 inh)
CCn1c(C)nc2cc(C(=O)n3cc(C(=O)c4cc(F)ccc4O)cn3)ccc21	ALDH1A1 inh 1.4µM

High-throughput results as filed in PubChem BioAssay.
